Dicer processing: blocks human Dicer maturation of pre-miR-21 | Q9UPY3 | cat-ELCCA pre-miR-21 Dicer processing, chemiluminescence; hits give high values | z-score at 25 µM | actives 6% (n = 47,000); in the data active = z-score above about 3, passing the limit was not always enough;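 also: plate controls were vehicle for no effect and no enzyme for full effect; higher signal means more uncleaved substrate so more Dicer inhibition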
Target sequence (Q9UPY3 whole entry, looked up): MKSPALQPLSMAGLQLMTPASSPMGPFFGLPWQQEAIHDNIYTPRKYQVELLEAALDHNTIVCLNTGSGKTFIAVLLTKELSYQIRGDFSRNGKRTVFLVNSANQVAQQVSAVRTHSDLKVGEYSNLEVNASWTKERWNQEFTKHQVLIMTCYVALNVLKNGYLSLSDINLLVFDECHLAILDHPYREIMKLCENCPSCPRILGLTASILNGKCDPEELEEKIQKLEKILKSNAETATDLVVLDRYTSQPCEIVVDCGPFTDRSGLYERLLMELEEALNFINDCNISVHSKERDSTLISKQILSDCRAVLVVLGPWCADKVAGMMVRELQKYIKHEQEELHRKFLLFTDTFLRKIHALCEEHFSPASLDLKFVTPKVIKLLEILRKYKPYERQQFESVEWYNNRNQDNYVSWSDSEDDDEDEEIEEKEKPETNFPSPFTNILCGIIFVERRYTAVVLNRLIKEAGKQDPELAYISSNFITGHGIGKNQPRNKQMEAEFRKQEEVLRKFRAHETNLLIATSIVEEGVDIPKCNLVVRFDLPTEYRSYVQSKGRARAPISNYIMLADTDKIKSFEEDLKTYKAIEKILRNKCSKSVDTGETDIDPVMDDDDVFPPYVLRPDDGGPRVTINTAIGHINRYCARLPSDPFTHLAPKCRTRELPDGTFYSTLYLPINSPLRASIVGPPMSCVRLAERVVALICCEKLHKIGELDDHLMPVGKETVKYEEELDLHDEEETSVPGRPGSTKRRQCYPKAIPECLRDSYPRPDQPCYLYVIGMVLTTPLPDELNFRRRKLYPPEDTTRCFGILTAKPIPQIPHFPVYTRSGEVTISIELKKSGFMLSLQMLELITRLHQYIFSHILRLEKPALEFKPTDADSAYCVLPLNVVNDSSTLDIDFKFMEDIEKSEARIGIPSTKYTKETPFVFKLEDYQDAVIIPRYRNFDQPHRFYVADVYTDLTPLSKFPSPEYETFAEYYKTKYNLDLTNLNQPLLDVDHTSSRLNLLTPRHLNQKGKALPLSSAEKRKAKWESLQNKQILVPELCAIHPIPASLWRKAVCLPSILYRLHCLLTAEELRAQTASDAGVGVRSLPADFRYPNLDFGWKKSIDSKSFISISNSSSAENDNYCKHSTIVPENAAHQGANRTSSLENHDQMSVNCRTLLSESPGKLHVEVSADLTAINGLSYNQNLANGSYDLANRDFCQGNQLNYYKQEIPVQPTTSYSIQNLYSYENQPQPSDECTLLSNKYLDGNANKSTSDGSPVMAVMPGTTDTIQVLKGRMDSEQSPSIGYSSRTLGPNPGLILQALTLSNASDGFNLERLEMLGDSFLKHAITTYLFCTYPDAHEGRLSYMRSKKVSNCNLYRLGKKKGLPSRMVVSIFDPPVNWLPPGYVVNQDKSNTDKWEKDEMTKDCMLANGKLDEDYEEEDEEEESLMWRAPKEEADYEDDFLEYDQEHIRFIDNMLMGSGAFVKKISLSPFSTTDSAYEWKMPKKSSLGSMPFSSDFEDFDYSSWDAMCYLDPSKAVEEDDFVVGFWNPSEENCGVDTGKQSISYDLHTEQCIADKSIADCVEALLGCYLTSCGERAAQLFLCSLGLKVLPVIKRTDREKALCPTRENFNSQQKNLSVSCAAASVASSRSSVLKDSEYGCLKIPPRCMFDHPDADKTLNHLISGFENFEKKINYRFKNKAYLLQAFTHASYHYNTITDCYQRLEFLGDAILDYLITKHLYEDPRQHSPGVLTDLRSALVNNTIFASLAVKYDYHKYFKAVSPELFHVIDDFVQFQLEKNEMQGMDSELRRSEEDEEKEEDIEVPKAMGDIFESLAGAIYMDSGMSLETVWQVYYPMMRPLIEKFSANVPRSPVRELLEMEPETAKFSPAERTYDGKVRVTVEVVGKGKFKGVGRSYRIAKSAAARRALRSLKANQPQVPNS
* marks the source's active call; other numbers are inactive results. The sample as a whole holds a higher share of hits than the screen did.

SMILES	Dicer processing
Cc1ccc(C2C(C(=O)c3cccs3)=C(O)C(=O)N2CCCn2ccnc2)cc1 (stereo not drawn)	3.3*
COCCCN=C(Nc1cc(C)c(C)cc1C)SC	3.9*
Cc1ccc(CSC2=NCCCN2)cc1	1.1
CCn1c(SCC(=O)c2c[nH]c3ccccc23)nnc1-c1cccs1	2.1
CCOc1ccc(C)cc1S(=O)(=O)Nc1ccc(Cl)cn1	4.6*
COc1ccc2[nH]c(C(=O)Nc3ccc(Br)c(C)n3)cc2c1	-1.7
Cc1ccc(C(=O)O)cc1-n1c(C)ccc1C	0.45
CCOC(=O)C1=C(C)N=C2SCCC(=O)N2C1c1cccc(F)c1 (stereo not drawn)	-1.6
CCOCCOc1cccc2oc(C(=O)OCC)cc(=O)c12	-0.21
CC(C)c1ncc2c(n1)-c1cc(Cl)ccc1SC2	-0.36
COc1cc(/C=C/c2nc(-c3ccccc3O)n(-c3ccccc3)n2)ccc1O	6*
COc1cc2c(cc1OC)C(C)N(S(=O)(=O)c1ccc(-c3ccccn3)s1)CC2 (stereo not drawn)	-5.2
O=C(/C=C/c1ccccc1)NC(=S)Nc1ccc(OC(F)(F)F)cc1	-0.76
O=C(Nc1cccc2cccnc12)c1ccc([N+](=O)[O-])o1	-1.9
CCCCCSc1n[nH]c(=S)s1	-0.47
COc1ccccc1-c1nc(-c2ccc(Br)cc2)no1	0.23
N/C(=N\O)c1cccc(CS(=O)(=O)c2cccs2)c1	0.01
COc1ccc(C(=O)CC2(O)C(=O)Nc3ccc(Br)cc32)c(OC)c1 (stereo not drawn)	0.51
CN(C)CCN1C(=O)C(=O)/C(=C(\O)c2ccc(F)cc2)C12C(=O)N(C)c1ccccc12 (stereo not drawn)	2.7
CSc1nnc(-c2ccc(Br)s2)n1C	-1.5
O=S(=O)(c1cccs1)n1ccc(-c2ccc3c(c2)CCO3)n1	-0.76
CC1CN(c2nc3ccccc3nc2SCC(=O)N2CCN(C3CCCCC3)CC2)CC(C)O1 (stereo not drawn)	1.8
O=C1CC(Nc2ccc(F)cc2)C(=O)N1c1ccc(N2CCCCC2)cc1 (stereo not drawn)	-0.19
CN1CCN(C(=O)c2cnn3c2NC(c2ccc(Br)cc2)CC3C(F)(F)F)CC1 (stereo not drawn)	4.7*
Cc1nc2c(=O)n(C)c3c(c(=O)n(-c4ccccc4)c(=O)n3-c3ccccc3)c2o1	0.01
SMILES	Dicer processing
CNC(=O)NC(=O)CSc1nnc2sc3ccccc3n12	0.78
Cc1ccc(CC2CC(=O)N(c3ccncc3)C2=O)cc1 (stereo not drawn)	-0.31
FC(F)(F)c1ccnc(N2CCN(C(=S)Nc3ccccc3N3CCOCC3)CC2)n1	-0.38
Cc1ccc(NC(c2ccccn2)c2ccc3cccnc3c2O)c(C)c1 (stereo not drawn)	-1.2
CCOC(=O)c1c(NC(=O)Nc2cc(OC)ccc2Cl)sc2c1CCN(C)C2	3.4*
CNC(=S)N(C)NC(=S)Nc1ccc(F)c(Cl)c1	2.1
Nc1ccc(S(=O)(=O)Nc2nccs2)cc1	-0.1
Cc1ccc(-c2nc3ccc(N)cc3[nH]2)cc1	3.1*
Cc1c(CC(=O)NNC(=O)NC(C)C)sc2ccc(Cl)cc12	-0.68
CC(C)(C)c1nc(Sc2ccc(C(F)(F)F)cc2[N+](=O)[O-])n[nH]1	-0.31
N#CCCN(Cc1ccccc1)CN1C(=O)c2ccccc2C1=O	0.87
CCOc1cc(O)c(-c2n[nH]c(C)c2Oc2ccccc2)cc1CC	2.4
Cc1cc(Br)ccc1NCN1C(=O)c2ccccc2C1=O	9.1
O=c1c2ccccc2nc(/C=C/c2ccco2)n1Cc1ccccc1	3*
COc1ccc(C2Nc3ccc4ncccc4c3C3=C2C(=O)CCC3)cc1 (stereo not drawn)	-1.4
CCn1nnc(-c2cc(Cl)cc(Cl)c2)n1	1.7
O=C1C2C3c4ccccc4C(C(=O)O)(c4ccccc43)C2C(=O)N1c1ccccc1Br (stereo not drawn)	1.2
Cc1cccc(NC(c2cccnc2)c2ccc3cccnc3c2O)c1 (stereo not drawn)	-0.49
Cc1nc2ncccn2c1-c1csc(Nc2ccc(O)cc2)n1	9.1
O=[N+]([O-])c1ccc2nc(-c3ccccc3)c(-c3ccccc3)nc2c1	-2.8
O=C(NCCCn1ccnc1)C1CC(c2cccc(Br)c2)=NO1 (stereo not drawn)	3.5*
CCn1c(SCCOc2ccc(OC)cc2)nc2ccccc21	-1.9
CN1CCN(CC(=O)N2c3ccccc3C=Cc3ccccc32)CC1	7*
Cn1cc(Cl)c(/C=C(\C#N)S(=O)(=O)c2ccccc2)n1	0.91
O=C(CSc1nc2ccccc2s1)Nc1nccs1	0.82
COC(=O)CS(=O)(=O)c1ccc(C(F)(F)F)cn1	3.4*
O=C(c1ccc(F)cc1)c1ccc(F)cc1	0.8

Source: PubChem BioAssay (Center for Chemical Genomics, University of Michigan)
